± gives the standard deviation.
System: MILI (PIWIL2) piRISC loaded with L1MC piRNA (26 nt)
Assay: pre-steady-state target cleavage rate (min^-1); guide: L1MC piRNA 5'p-UAACUAAAUACUAUGCAAGCUGUAGG; MIWI and MILI are mouse PIWI proteins and EfPiwi is from a freshwater sponge; tags in brackets are library labels; higher = faster piRNA-guided slicing of the target
Procedure, shortened: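 For Cleave-'n-Seq, a transcribed, DNA-blocked target RNA library […] met 1 nM active affinity-purified piRISC with one synthetic guide at 33 °C for 0–8 or 0–960 min in HEPES–potassium acetate buffer, with or without 500 nM GTSF1 partner protein. Uncleaved targets were sequenced and normalised to depth and weakly complementary targets, with three trials pooled and k3 capped at 0.0001 min^-1. A burst-and-steady-state fit supplied the pre-steady-state cleavage rate.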

[1] = auxiliary factor: none (no GTSF1)
[2] = auxiliary factor: 500 nM mouse GTSF1
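Further: 1 nM active piRISC with 0.1 nM target library at 33 °C single turnover.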

Sequence	pre-steady-state target cleavage rate [1]	pre-steady-state target cleavage rate [2]
UCCUGGAUCAGCUUGCAAUCUAUUUACAAA	< 0.0001	–
UCCUGGAUGAGCUUGCAUAGUAUAUUGUUA	–	0.0743 ± 0.017
UCCUGGAUCAGCUUGCUUAGAAUUUAGUUA	–	0.0318 ± 0.0073
UCCUGGAUGUCGAACGAUAGUUAAUAGUUA	< 0.0001	–
UCCUGGAUGAGCUUGCAUGUAUUUAGUUA	–	0.0097 ± 0.004
UCCUGGAUGUCGAACGUAAGUAAUUAGUUA	< 0.0001	–
UCCUGGAUGUCGAAGCAUAGUAUUUACUUA	–	0.00488 ± 0.0029
UCCUGGAUGUGCUUGGAUUGUAUUUAGUUA	–	0.00469 ± 0.0044
UCCUGGAUCAGCAACCAUAGUAUUUACAAA	< 0.0001	–
UCCUGGAUCAGCUUGCAUAGUAUAAUGUUA	–	0.116 ± 0.013
UCCUGGAUGUGCUUGCAUAGUAUUAUGUUA	–	0.0376 ± 0.013
UCCUGGAUCAGCUUGCAUUGAAUUUAGUUA	–	0.0248 ± 0.0084
UCCUGGAUGUCCUUCCUUAGUAUUUAGUUA	–	0.00908 ± 0.0046
UCCUGGAUGUCGUUGCAUAGUAUGUAGUUA	–	0.015 ± 0.0074
UCCUGGAUGAGCUUGCAUAGUAUUUUCAAA	–	0.00959 ± 0.0061
UCCUGGAUGUCGAACGUAUGUAUUUCAGUUA	< 0.0001	–
UCCUCCUACUCGUUGCAUAGUAUUUUCAAA	–	0.0494 ± 0.013
UCCUGGAACAGCUUGCAUAGAUUUUACAAA	–	0.00713 ± 0.0045
UCCUCCUACAGGAAGCAUAGUAUUUUCAAA	–	0.0352 ± 0.012
UCCUGGAUGAGCAAGCAUAGUAUUUACAAA	–	0.0174 ± 0.0067
UCCUGGAUGUCCUAGCAUAGAAUUUAGUUA	–	0.00538 ± 0.004
UCCUGGAUGUCGAUGCAUAGUAUAUAGUAA	–	0.063 ± 0.013
UCCUGGAUGUGCUUGCUUAGAAUUUAGUUA	–	0.00417 ± 0.0032
UCCUGGAUGUGCUAGCAUAGUAUUUAGAUA	–	0.0954 ± 0.023

From the supplement of paper PMC10338343
